Screening results (PubChem)
Mdm2 MdmX PPI – inhibitors of human Mdm2-MdmX association, primary screen, cell-based, luminescence, split luciferase, SaOS-2, uHTS | Protein Mdm4 (Homo sapiens) + E3 ubiquitin-protein ligase Mdm2 (Homo sapiens), … | SaOS-2 split-luciferase Mdm2/MdmX complementation | inhibition, % at 8 µM | 330,000 tested, 3% active | AID 485346, 2010;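 active = inhibition of at least 50% at 8 µM in the primary screen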
Beta cell apopt – inhibitors of cytokine-induced beta cell apoptosis, primary screen, luminescence. INS-1E cytokine-induced death, ATP luminescence, 48 h; percent of positive-control rescue, neutral wells zero. protection from apoptosis, % (test concentration not listed). 300,000 tested, 0.8% active. AID 435005, 2010;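 active = Every replicate reaches about 75%, or at least half do and their mean reaches it too, limit read from the data; inconclusive = At least half of replicates reach the limit but their mean does not; inactive = Under half of replicates reach the limit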;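 also: 0% = cytokine-treated negative control wells and 100% = positive control rescue; higher means more ATP so stronger rescue from cytokine killing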
PP1 counter – PP1-alpha phosphatase inhibitors, primary screen, counter-screen for PP5 inhibitor project, biochemical, fluorescence, OMFP substrate, single point. 320,000 tested, 0.9% active. inhibition, % at 6.7 µM. Serine/threonine-protein phosphatase PP1-alpha catalytic subunit (Homo sapiens), P62136. purified PP1alpha;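 active = inhibition above the mean inhibition of all tested compounds plus 3 SD, computed separately for each screening campaign, cut at about 15% in these data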
Target sequence (P62136 whole entry, looked up): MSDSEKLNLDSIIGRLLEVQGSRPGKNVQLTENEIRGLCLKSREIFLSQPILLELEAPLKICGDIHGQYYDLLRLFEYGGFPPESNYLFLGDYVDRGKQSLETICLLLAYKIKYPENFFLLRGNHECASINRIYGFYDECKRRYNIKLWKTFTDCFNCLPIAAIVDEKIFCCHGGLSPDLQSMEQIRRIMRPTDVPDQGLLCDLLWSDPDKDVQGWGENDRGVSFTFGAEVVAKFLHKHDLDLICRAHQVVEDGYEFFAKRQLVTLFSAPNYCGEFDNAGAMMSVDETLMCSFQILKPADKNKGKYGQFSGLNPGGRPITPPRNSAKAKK
PP5 primary – PP5 phosphatase inhibitors, primary screen, biochemical, fluorescence; AID 1987, 2009; inhibition, % at 6.7 µM; purified PP5c, OMFP substrate fluorescence; 320,000 tested, 0.18% active;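 active = inhibition above the campaign's mean inhibition across all tested compounds plus 3 SD, cut at about 9.5% in these data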;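 also: 0% = DMSO only and 100% = 100 µM cantharidin control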
CSC inhib – cancer stem cell viability inhibitors, primary screen, luminescence; cancer stem cell-like cells viability; inhibition, % at 7.5 µM; 300,000 tested, 1.1% active; AID 2717, 2010; in the data active = inhibition above about 75%; inconclusive = no clear call, values can overlap the other calls; tested in HMLE shEcad cells
Calb FLC – C. albicans growth inhibition with fluconazole, primary screen, CaCi-2 strain, Alamar Blue fluorescence; growth inhibition, % (concentration not given with the values); C. albicans CaCi-2 (fluconazole-resistant clinical isolate) + fluconazole, 48 h; 300,000 tested, 0.57% active;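 active = growth inhibition above about 58% in most replicates, limit read from the data, passing the limit was not always enough; inconclusive = exactly half the replicates above a set limit; inactive = most replicates below a set limit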;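 also: all wells also contain fluconazole at 8 µg/ml as a sub-toxic cotreatment; 0% = median of DMSO wells and 100% = median of geldanamycin control wells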
Mdm2 MdmX conf – Mdm2-MdmX complex disruptors, retested hits, confirmation, luminescence, single concentration; inhibition, % at 8 µM; 10,000 tested, 55% active; shares compounds with Mdm2 MdmX PPI; Mdm2-MdmX binding, luminescent assay; in the data active = inhibition above about 40%
FLuc counter – full-length luciferase signal inhibition, confirmation, counter-screen for Mdm2/MdmX interaction inhibitor project, cell-based, single concentration, SaOS-2. shares compounds with Mdm2 MdmX PPI. 6,200 tested, 77% active. inhibition, % at 8 µM. SaOS-2 full-length luciferase counterscreen, luminescence;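 active = mean inhibition at 8 µM reaching about 37%, which flags the compound as non-specific, limit read from the data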;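 also: p53-null SaOS-2 cells with luciferase driven by a doxycycline-inducible promoter; compound on cells about two nights before reading with doxycycline added after day one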
* marks the source's active call; other numbers are inactive results. Sampled rows, rich in hits. Any-hit rate of the full collection: about 4.9%.

Screening COc1cc2ccccc2cc1C(=O)Nc1ccc(C)cc1 returned Mdm2 MdmX PPI -28.5, Beta cell apopt 2.7, PP1 counter 4.4, PP5 primary 3.1, CSC inhib 73.0 and Calb FLC 19.6.
For COc1ccc(/C=C/C(=O)NC(=S)NNC(=O)c2cnccn2)cc1 the results were Mdm2 MdmX PPI 74.1*, Beta cell apopt 76.2*, PP1 counter 5.4, PP5 primary 0.5, CSC inhib 98.4*, Calb FLC 2.7, Mdm2 MdmX conf 52.5* and FLuc counter 53.4*.
`CCSC1=C(C#N)C(c2cccc(O)c2)CC(=O)N1` (stereo not drawn) gave Mdm2 MdmX PPI 18.3, PP1 counter -1.2, PP5 primary -1.0, CSC inhib 0.2 and Calb FLC -5.3.
For Cc1cc(N2CCC(C)CC2)nc(NCc2ccccc2)n1 the results were Mdm2 MdmX PPI 79.9*, Beta cell apopt 100.7*, PP1 counter 2.3, PP5 primary 0.8, CSC inhib 36.6, Calb FLC 34.1, Mdm2 MdmX conf 51.5* and FLuc counter 39.5*.
For O=C(NNc1nc(-c2ccc(F)cc2)cs1)c1ccccc1 the results were Mdm2 MdmX PPI 61.8*, Beta cell apopt -3.5, PP1 counter 4.6, PP5 primary 1.3, CSC inhib 15.9, Calb FLC -5.7, Mdm2 MdmX conf 48.9* and FLuc counter 49.6*.
For CCC(=O)N1CCN(c2ccc(NC(=O)c3ccco3)cc2Cl)CC1 the results were Mdm2 MdmX PPI -24.1 and Calb FLC -7.4.
For COc1c(CC=C(C)C)c(O)cc2oc(=O)c3c4ccc(O)cc4oc3c12 the results were Mdm2 MdmX PPI 1.8, Beta cell apopt -6.2, PP1 counter -0.4, PP5 primary 2.4, CSC inhib -2.4 and Calb FLC 18.9.
CCn1c2ccccc2c2cc(CNCc3ccc(OC)cc3OC)ccc21 was read as Mdm2 MdmX PPI 100.3*, Beta cell apopt 8.8, PP1 counter 4.5, PP5 primary -1.8, CSC inhib -0.9, Calb FLC inconclusive, Mdm2 MdmX conf 59.9* and FLuc counter 53.7*.
Screening O=C(CNC(=O)c1cccc([N+](=O)[O-])c1)NC1CCCc2ccccc21 (stereo not drawn) returned Mdm2 MdmX PPI 3.6, Beta cell apopt -10.5, PP1 counter -3.6 and PP5 primary 0.9.
Screening CCn1c(=O)cc(SCC(=O)Nc2ccc(C)cn2)c2ccccc21 returned Mdm2 MdmX PPI 100.4*, Beta cell apopt 51.7, PP1 counter 1.4, PP5 primary 4.4, CSC inhib 64.1, Calb FLC -2.9, Mdm2 MdmX conf 69.5* and FLuc counter 143.1*.
Screening CC(=O)c1ccc(NC(=S)N2CCN(CCN3C(=O)c4cccc5cccc(c45)C3=O)CC2)cc1 returned Mdm2 MdmX PPI 27.7, Beta cell apopt 4.5, PP1 counter 1.1, PP5 primary -1.9, CSC inhib 14.5 and Calb FLC -6.8.
`COc1cc(/C=N/NC(=O)Cn2ccc(C(F)(F)F)n2)cc(OC)c1OC` gave Mdm2 MdmX PPI -1.8, Beta cell apopt -2.8, PP1 counter 3.4, PP5 primary 0.8, CSC inhib -1.6 and Calb FLC 19.2.
For CCN(Cc1ccc(OC)c(F)c1)C(=O)CCl the results were Mdm2 MdmX PPI 89.0*, Beta cell apopt -16.0, PP1 counter -2.2, PP5 primary 1.9, CSC inhib -12.6, Calb FLC -3.5, Mdm2 MdmX conf 63.1* and FLuc counter 21.8.
